Compound activity deposited in PubChem by The Scripps Research Institute Molecular Screening Center.
Rows were chosen to be rich in hits. Some 3.5% of all compounds tested hit in one or more screens of this group.
TEAD-YAP block – TEAD-YAP interaction inhibition; HEK-TIYL cells, TEAD-Gal4/YAP UAS-luciferase luminescence; inhibition, % at 9.12 µM; 640,000 tested, 1.4% active; in the data active means inhibition above about 32%;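 further: 0% = median of test compound wells and 100% = reference inhibitor wells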
GPR151 ag – activators of human GPR151; Q8TDV0; PathHunter beta-arrestin GPR151 cells, luminescence; activation, % at 11.2 µM; 650,000 tested, 1% active; AID 1508602; in the data active means activation above about 4.9%;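 further: 0% = median of compound wells and 100% = cells with positive control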
Target sequence (Q8TDV0 whole entry, looked up): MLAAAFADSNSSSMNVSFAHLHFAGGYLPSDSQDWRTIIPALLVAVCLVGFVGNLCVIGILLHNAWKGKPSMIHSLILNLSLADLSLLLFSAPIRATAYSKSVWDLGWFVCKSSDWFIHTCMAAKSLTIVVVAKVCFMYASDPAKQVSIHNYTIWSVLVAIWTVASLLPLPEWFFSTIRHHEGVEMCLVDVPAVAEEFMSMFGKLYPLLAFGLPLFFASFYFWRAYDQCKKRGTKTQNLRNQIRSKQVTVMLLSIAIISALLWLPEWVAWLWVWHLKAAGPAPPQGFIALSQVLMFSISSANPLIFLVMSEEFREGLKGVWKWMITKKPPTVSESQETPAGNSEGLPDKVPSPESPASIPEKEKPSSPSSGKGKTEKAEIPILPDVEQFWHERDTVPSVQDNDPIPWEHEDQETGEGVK
FBW7 act – activators of human E3 ligase FBW7. Q969H0. 650,000 tested, 0.13% active. AID 1259310. AlphaScreen FBW7–phospho-cyclin E peptide binding, activator screen. normalized activity (activation), % at 26.1 µM; in the data active means normalized activity above about 1.9%;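 further: purified mutant Fbw7 with reduced substrate affinity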
MITF inh – human MITF inhibition, primary screen | 650,000 tested, 0.91% active | AID 1259374 | inhibition, % at 2.6 µM | O75030 | AlphaScreen MITF homodimerization, bead proximity signal; in the data active means inhibition above about 50%;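 further: 0% = vehicle wells with protein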
* marks the source's active call; other numbers are inactive results.

SMILES	TEAD-YAP block	GPR151 ag	FBW7 act	MITF inh
Brc1ccc(C2Nc3c(I)cccc3C3C=CCC32)cc1 (stereo not drawn)	11	-2	0	10
Cn1nc(CC(=O)Nc2ccc(F)cc2Cl)c2ccccc2c1=O	46*	1	0	-13
OC1CCN(Cc2ccc(Cl)cc2)CC1	1	0	0	28
O=C(NCCOc1ccc(Cl)cc1)c1cccc(C(=O)NCCOc2ccc(Cl)cc2)c1	6	0	0	7
COc1cc(Cl)c(C)cc1NC(=O)COC(=O)c1cc(O)[nH]c(=O)c1	18	-1	-1	63*
O=C(Cc1ccccc1)c1ccc(O)cc1O	-5	1	0	12
CCOC(=O)c1ccc(NC(=O)c2cc([N+](=O)[O-])ccc2Cl)cc1	39*	1	0	11
C/C(=N\NC(=O)c1ccccc1)c1ccc(Cl)s1	-46	-3	0	1
COc1cccc(CN(CCN(C)C)C(=O)Nc2ccc(-c3cn[nH]c3)cc2N(C)C)c1	50*	-1	0	25
CN(C)c1ccc(C(O)Cc2nc3ccccc3n2C)cc1 (stereo not drawn)	95*	-9	0	-9
COc1ccccc1N1CCN(CCCNC(=O)Nc2ccc(Br)cc2)CC1	3	-1	2.9*	-12
COc1ccc(OC)c(S(=O)(=O)Oc2c(C)cccc2C)c1	-3	3	0	-5
CC(=O)CC(=O)Nc1cc([N+](=O)[O-])ccc1C	-6	0	0	6
CCSc1nc2c(c(=O)[nH]c(=O)n2C)n1CCc1ccc(OC)cc1	43*	0	0	-12
CC12COC3(C(=O)Nc4ccccc4)CC1CCC32C (stereo not drawn)	0	-1	0	8
COc1ccc(NC(=O)c2cnc(N3CCN(c4ncccn4)CC3)c3ccccc23)c(OC)c1	50*	2	0	12
CN1CCN(Cc2cc(Cl)c(O)c3ncccc23)CC1	90*	1	-1	98*
CC1CCCCC1NC(=O)CN1C(=O)COc2ccc(S(=O)(=O)N3CCCC3)cc21 (stereo not drawn)	2	0	0	-10
O=C(O)c1ccc2nc(-c3ccccc3)sc2c1	-13	-5	0	19
COc1ccccc1NC(=O)CSc1nnc(-c2ccncc2)n1-c1ccccc1C	62*	1	0	1
CCOc1ccc(CSc2n[nH]c(C)n2)cc1	88*	-4	0	5
CCOCCCNC(=O)NC(C)c1c(-n2cccc2)sc(C)c1C (stereo not drawn)	6	-1	0	10
Cc1cc2cc(CNC(=O)C(C)C)ccc2[nH]1	-21	0	0	-9
Cc1cc(N2CCCCC2)nc(NCCNC(=O)Nc2ccc(F)cc2F)n1	37*	-2	0	0
CNc1nc(N/N=C/c2ccc(OC)c(OC)c2)nc(Nc2cccc(C(F)(F)F)c2)n1	53*	2	0	0
SMILES	TEAD-YAP block	GPR151 ag	FBW7 act	MITF inh
O=C(NOC(=O)c1ccc(Br)cc1)c1ccc(Cl)cc1	-2	0	0	7
Cn1c(-c2cccc([N+](=O)[O-])c2)n[nH]c1=S	3	0	0	1
COc1ccc(O)c(C2=Nc3ccccc3N=C(c3ccc(C(C)(C)C)cc3)C2)c1	56*	2	0	7
CCc1ccc(Nc2nc(-c3sc(C)nc3C)cs2)cc1	47*	-2	0	12
O=C(Nc1ccc2c(c1)OCCO2)c1ccccc1NC(=S)NCCN1CCOCC1	73*	-8	0	-7
COc1ccc(NC(=O)N2CC=C(c3c[nH]c4ccccc34)CC2)cc1	51*	0	0	2
O=C(N/N=C/c1ccc(Br)cc1)C1CC(=O)N(c2ccc(F)cc2)C1 (stereo not drawn)	7	0	0	12
O=C(NCCc1ccccc1)c1ccc2c(=O)n(Cc3ccccc3)c(=S)[nH]c2c1	-3	1	0	-10
COc1ccc(N=CC2=C(O)c3ccccc3C2=O)cc1OC	11	-2	0	10
O=C1N(c2ccccc2)C[C@@H]2C[C@@H](c3cc4ccccc4o3)N3CCC[C@@]123	65*	-1	0	1
Clc1ccc2nc(C3CCN(Cc4nnnn4C4CCCC4)CC3)[nH]c2c1	37*	-1	0	3
CCOC(=O)c1[nH]c(C)c(C(=O)Nc2ccc(F)cc2C)c1C	47*	0	0	8
COc1ccc(Br)cc1CNC(=O)CCC(=O)N1CCOc2ccc(C)cc21	7	-2	0	6
Cn1cc(-c2ccc3cnc(Nc4ccc(N5CCOCC5)cc4)nc3c2)cn1	60*	2	1	19
CCOc1ccccc1N1CCN(c2nnnn2-c2ccccc2)CC1	42*	0	0	17
CCC1=[N+](CC(=O)c2ccccc2)CCn2cccc21	-4	-1	2.5*	11
COc1cccc2cc(-c3cc4cccc(OC)c4oc3=O)c(=O)oc12	11	1	0	4
Cc1[nH]nc(-c2ccccc2)c1Sc1ccccc1	3	0	0	0
C=CCSc1nnc(NC(=O)[C@H](C)Nc2ccc(C(F)(F)F)cc2[N+](=O)[O-])s1	-10	-1	0	-2
COc1ccc(N2C(=O)/C(=C/c3ccc(OCC(=O)O)cc3)NC2=S)cc1	1	0	0	0
Cc1cncc2cccc(NC3CCCNC3)c12 (stereo not drawn)	94*	1	0	-2
O=C(Cc1nc2scc(-c3ccccc3)c2c(=O)[nH]1)N1CCCC1	-2	0	0	6
Cc1nn2c(SCC(=O)Nc3ccc(F)cc3)nnc2[nH]c1=O	0	1	0	7
Cc1ccc(Oc2ccc(-c3cnc4ccccc4n3)cc2[N+](=O)[O-])cc1C	14	0	1.9*	1
O=C(O)CCCCCNC(=O)/C(=C/c1ccc(Cl)cc1)NC(=O)c1ccco1	8	0	1	-3
SMILES	TEAD-YAP block	GPR151 ag	FBW7 act	MITF inh
O[N+]1=CC=CCC1=S.On1ccccc1=S.[Zn]	100*	2	0	-113
CCc1csc2ncc(C(=O)NC(C)CO)c(=O)n12 (stereo not drawn)	9	1	0	2
COc1ccc(N2CCN(Cc3ccc(Br)o3)CC2)cc1	6	-1	0	53*
COc1cc(OC)cc(C(=O)N2CCN(Cc3ccc(F)cc3)CC2)c1	-5	1	0	51
Cc1sc(NC(=O)COc2ccccc2)c(C(N)=O)c1C	-74	1	0	25
COc1ccc(C(=O)C2CCN(S(=O)(=O)c3ccc(F)cc3)CC2)cc1	42*	0	0	-8
Oc1ccc(CCNc2nc(Nc3ccncn3)nc3c2ncn3-c2ccccc2)cc1	43*	-2	0	12
O=C(CSc1nnc2sc3ccccc3n12)NCc1ccccc1	46*	1	0	8
CCOC(=O)c1cnc2cc(C(F)(F)F)ccc2c1N1CCN(c2ccc(F)cc2)CC1	-5	0	0	12
COc1ccc(/C=N/Nc2ccc(C(=O)O)cc2)cc1Br	45*	-9	0	9
